# High-throughput results as filed in PubChem BioAssay.
# A selection: hits, their analogues and other compounds. The true share with any hit is near 1.2%.
# KCNH2 3.1 inh = KCNH2 3.1 (human) potassium channel inhibition; U2OS KCNH2 3.1, thallium flux FluxOr; active compounds read low; activity change, % (tested at about 1.8 µM); hit rate 0.95% among 340,000; AID 720553;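 active means maximum activity change below -70%; inconclusive means maximum activity change from -70% to -50%; inactive means maximum activity change above -50%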;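 further: thallium influx rate constant from kinetic fluorescence after stimulation buffer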
#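 FluxOr-based Tl+ influx in U2OS cells transduced with KCNH2 3.1 virus; rate constants normalized to DMSO controls.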
# hERG WT inh = blocks the wildtype human KCNH2 potassium channel. Q12809. U2OS, BacMam KCNH2, thallium flux FluxOr; active compounds read low. activity change, % at 1.84 µM. hit rate 0.37% among 340,000. AID 720551;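 active means maximum activity change below -70%; inconclusive means maximum activity change between -70% and -50%; inactive means maximum activity change above -50%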
# Target sequence (Q12809 whole entry, looked up): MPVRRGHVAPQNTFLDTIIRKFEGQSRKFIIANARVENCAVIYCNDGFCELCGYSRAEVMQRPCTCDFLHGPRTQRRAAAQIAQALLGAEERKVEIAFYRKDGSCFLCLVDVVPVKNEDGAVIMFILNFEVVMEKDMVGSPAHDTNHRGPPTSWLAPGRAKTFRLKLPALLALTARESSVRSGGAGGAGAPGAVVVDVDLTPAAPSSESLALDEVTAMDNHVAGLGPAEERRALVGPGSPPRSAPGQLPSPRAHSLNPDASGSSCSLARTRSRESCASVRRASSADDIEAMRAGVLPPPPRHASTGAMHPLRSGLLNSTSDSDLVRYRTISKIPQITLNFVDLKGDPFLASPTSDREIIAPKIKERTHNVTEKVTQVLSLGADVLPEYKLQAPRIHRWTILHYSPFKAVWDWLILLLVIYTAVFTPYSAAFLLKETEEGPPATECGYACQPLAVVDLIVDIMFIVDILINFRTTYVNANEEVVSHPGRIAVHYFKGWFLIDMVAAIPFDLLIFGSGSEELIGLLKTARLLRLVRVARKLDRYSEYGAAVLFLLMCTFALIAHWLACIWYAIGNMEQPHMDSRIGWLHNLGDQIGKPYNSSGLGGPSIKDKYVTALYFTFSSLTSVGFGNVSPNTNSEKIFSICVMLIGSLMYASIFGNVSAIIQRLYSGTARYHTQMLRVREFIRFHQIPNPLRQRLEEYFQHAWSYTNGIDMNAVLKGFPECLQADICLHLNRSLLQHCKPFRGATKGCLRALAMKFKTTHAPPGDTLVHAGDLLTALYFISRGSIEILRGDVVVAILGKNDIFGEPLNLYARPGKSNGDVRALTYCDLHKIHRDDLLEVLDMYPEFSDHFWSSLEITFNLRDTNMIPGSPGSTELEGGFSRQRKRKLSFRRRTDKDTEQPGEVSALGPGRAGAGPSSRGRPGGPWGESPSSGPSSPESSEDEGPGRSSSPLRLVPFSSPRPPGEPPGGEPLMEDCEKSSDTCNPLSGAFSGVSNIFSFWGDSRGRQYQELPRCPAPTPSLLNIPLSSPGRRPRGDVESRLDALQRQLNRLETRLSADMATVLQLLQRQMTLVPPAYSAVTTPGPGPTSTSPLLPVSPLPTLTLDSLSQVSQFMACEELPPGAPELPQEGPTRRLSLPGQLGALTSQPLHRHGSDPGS
#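 U2OS cells were transduced with wild-type KCNH2 virus (2.03 x 10^8 / mL) for 4 h at room temperature, then cultured overnight at 37 C. Thallium flux was read with FluxOr dye. Rate constants were normalized to DMSO controls.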
# Luc counter = Kinase-Glo luciferase inhibition (counter-screen). Potency, µM (highest dose often 38.3 µM), for the others: at the highest dose activity change, negative = inhibition, actives largely listed as inhibitors. AID 1379. Q27757. Kinase-Glo luciferase, ATP luminescence, 8 min. hit rate 0.28% among 200,000; active means well fitted inhibition curve with a large enough effect; inconclusive means small, poorly fitted or top-dose-only effect; further: potency means the concentration at half of the fitted maximal effect; nearly all actives have a fitted effect of over 60% in size
#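 Compounds were added to a substrate mix at pH 7.2 (50 mM imidazole, 10 uM ATP, within the enzyme's linear range), followed by Kinase-Glo detection reagent; luminescence was measured after 8 minutes at ambient temperature.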
# * = called active by the depositor; ? = inconclusive; . = no result given; [ ] = another dose, or the depositor's remark. On the % scale 0 is the no-effect control and ±100 the full control effect.
SMILES,KCNH2 3.1 inh,hERG WT inh,Luc counter
CCOC(=O)C1CCCN(C(=O)CCCn2c(=O)c3cccn3c3cccnc32)C1 (configuration not stated),1.0,11.1,.
Cc1nnc2c(N3CCN(CCO)CC3)nc3ccccc3n12,26.1,-13.3,.
Fc1ccc(C2CC(c3ccco3)n3ncnc3N2)cc1 (configuration not stated),-174.5*,-130.5*,-1.2%
Cc1nnc(Nc2ccc(S(N)(=O)=O)cc2)c2ccccc12,-27.9,-4.0,.
CCCCCC(=O)Nc1ccc(N2CCN(CC)CC2)c(Cl)c1,-102.1*,22.8,-0.1%
CCN(C(=O)c1ccc(=O)n(C)n1)c1c(N)n(Cc2ccccc2)c(=O)[nH]c1=O,-92.3*,-1.1,.
Cc1c(S(=O)(=O)NCCc2ccccc2)c(=O)n(C)c(=O)n1C,-4.6,-99.5*,.
Cn1c(SCC(=O)Nc2nncs2)nnc1C1CC1,-1.9,12.2,.
Cn1nnnc1SCSc1nnnn1C,0.6,2.4,7.7%
O=C(Nc1ccnn1C1CCN(CCCc2ccccc2)CC1)c1ccccc1,-84.7*,?,.
CC(C)c1nccn1S(=O)(=O)c1cc(Cl)ccc1Cl,-1.9,-5.1,-0.6%
O=C(c1ccncc1)N1CCN(S(=O)(=O)c2ccccc2F)CC1,-1.4,-7.4,.
CC(C)[C@H](NC(=O)C1CCN(S(=O)(=O)c2ccccc2)CC1)C(=O)NCc1ccccc1,2.2,-7.6,.
CN(C/C=C/c1ccccc1)Cc1cccc2ccccc12,-94.5*,14.6,.
CCOC(=O)NC(=O)/C(C#N)=C\NNc1ncc(C(F)(F)F)cc1Cl,9.6,-71.1*,-0.7%
COc1ccc(C(=O)C2CCCN(Cc3cccn3-c3ccccn3)C2)cc1F (configuration not stated),-93.3*,-96.2*,0.7%
Cc1cccc(CSc2ncccc2C(=O)O)c1,4.8,-87.0*,1.4%
O=C(NCC1CCN(Cc2ccccc2F)CC1)C1CCCN(c2ncnc3c2nc2n3CCCCC2)C1 (configuration not stated),-3.2,-6.5,.
COc1ccc(NC(=O)Nc2ccccc2F)cc1,7.3,-5.4,?
COc1ccc(CCN2CCCC(CN(C)Cc3cccc(OC)c3)C2)cc1 (configuration not stated),-73.6*,-24.7,.
O=C1CCc2cc(S(=O)(=O)NCCC(=O)NC3CCCCC3)ccc2N1,-5.6,-13.0,.
NNC(=O)c1cccn(Cc2ccc(Cl)cc2Cl)c1=O,-6.3,-87.7*,.
O=C(NCCN1CCOCC1)c1cc(-c2ccccc2)on1,5.9,-2.1,0.6%
CCCCNC(=O)C(C#N)c1nc2ccccc2nc1N1CCN(Cc2ccc3c(c2)OCO3)CC1 (configuration not stated),-16.8,-15.7,.
Cc1noc(C)c1NC(=O)N(C)C[C@@H]1Oc2ncc(Br)cc2C(=O)N([C@H](C)CO)C[C@@H]1C,-3.5,-20.0,.
SMILES,KCNH2 3.1 inh,hERG WT inh,Luc counter
COc1ccc(N(CC(O)Cn2c(C)nc3ccccc32)S(=O)(=O)c2ccc(C)cc2)cc1 (configuration not stated),-101.7*,?,3.3%
CCOC(=O)N1CCN(C(=O)c2cc(-c3ccc(F)cc3)[nH]c2C)CC1,-11.2,25.2,-6.7%
O=C1CCCN1c1ccc([N+](=O)[O-])cc1,5.6,1.2,.
COc1ccc(C(=O)c2c(-c3ccc(OC)cc3)oc3ccccc23)cc1,-70.7*,-12.9,.
CC1CCCCC1NC(=O)C(C)N1C(=O)c2ccccc2C1=O (configuration not stated),-1.1,-0.1,.
C/C=C/c1ccc(OCC(O)CNCC(c2ccc(OC)cc2)N(C)C)c(OC)c1 (configuration not stated),-73.4*,-6.9,.
Cc1ccc(S(=O)(=O)N2CCN(Cc3nc4sc5c(c4c(=O)[nH]3)CCCC5)CC2)cc1,-13.6,5.4,3.1%
O=c1[nH]c(=S)[nH]c2nc(-c3ccccc3)cnc12,8.5,4.5,.
Cc1ccc(CCNC(=O)c2cc(-c3ccncc3)nc3ccccc23)cc1,-111.8*,-9.8,.
Cc1ccc(S(=O)(=O)Nc2cccc(-n3cnnn3)c2)cc1C,-18.6,-5.9,.
O=C1CSCC(=O)N1Cc1ccc(Cl)c(Cl)c1,-6.1,9.4,.
COc1ccc(C(=O)OCC(=O)NC(C)CCc2ccccc2)cc1OC (configuration not stated),80.1,-77.3*,.
Cc1cc(NC(=O)CSc2n[nH]c(-c3ccc(Cl)cc3Cl)n2)no1,-8.0,8.9,.
C[C@H](CO)N1C[C@H](C)[C@@H](CN(C)C(=O)Nc2ccccc2)Oc2ccc(NC(=O)Nc3ccc4c(c3)OCO4)cc2C1=O,-119.9*,-17.3,.
COc1ccc(NC(=O)[C@@H](NC(=O)N2C[C@H]3C[C@@H](C2)c2cccc(=O)n2C3)C(C)C)cc1OC,-0.2,-18.4,.
CCN(CC(=O)NNC(=O)c1ccccc1)Cc1ccc(OC)c(F)c1,9.4,13.7,.
CC(Sc1nnc(-c2ccccc2F)n1C)C(=O)Nc1ccc(N2CCOCC2)cc1 (configuration not stated),-5.3,11.4,.
C(=C1c2ccccc2-c2ccccc21)c1ccncc1,2.2,-9.4,.
COc1cccc(OC)c1C(=O)NC(=S)Nc1ccc2oc(=O)ccc2c1,3.2,-9.6,6.2%
COc1cc(OC)cc(C(=O)OCC(=O)Nc2nnc(-c3ccccc3)o2)c1,17.6,2.6,.
CCOC(=O)C(NC(C)=O)C(=O)Nc1ccc(C)cc1C (configuration not stated),-15.3,-4.1,-2.2%
O=C(Nc1cccc(S(=O)(=O)N2CCCCC2)c1)C1CCC1,-91.7*,88.2,.
O=C(NNC(=O)c1ccco1)c1ccc(NS(=O)(=O)c2cccs2)cc1,-10.0,-6.5,.
CN(C)c1ccc(C2/C(=C(/O)c3ccc(Br)cc3)C(=O)C(=O)N2C)cc1 (configuration not stated),-175.8*,-1.5,.
Cc1cccc(C)c1OCC(O)CN1CCN(c2ccccn2)CC1 (configuration not stated),-8.3,0.9,-0.8%
SMILES,KCNH2 3.1 inh,hERG WT inh,Luc counter
COc1ccc(-c2cc(=O)oc3cc(OCC(=O)N4CCOCC4)ccc23)cc1,6.7,11.5,.
Cc1ccccc1OCC(=O)Nc1ccc([N+](=O)[O-])cc1,-3.1,-168.7*,.
CCN(CC)c1ccc(C=C2C(=O)OC(c3ccccc3)OC2=O)cc1 (configuration not stated),10.3,-6.3,-1.1%
CN1CCN(CC(O)COC(c2ccccc2)c2ccccc2)CC1 (configuration not stated),-1.0,3.3,-0.1%
Cc1ccc(NC(=O)CSc2nnc(/N=C/N(C)C)s2)cc1,-7.5,0.3,1.7%
CCOc1ccccc1NC(=S)NC(=O)C1CCCCC1,1.7,-6.5,.
C=CCC(=O)N1CCC(n2nccc2NC(=O)CCOc2ccccc2)CC1,0.5,5.1,.
COCC(=O)N(C)C[C@H]1Oc2ncc(C#C[C@H](C)O)cc2C(=O)N([C@@H](C)CO)C[C@H]1C,8.8,5.6,.
CC1(CO)COC2(OC1)C(=O)Nc1ccccc12 (configuration not stated),-5.1,1.6,.
Nc1ncnc2c1ncn2[C@@H]1O[C@H](CO)[C@H](O)[C@H]1O,.,.,0.1%
CC(c1nnc(SCC(=O)N(C)C2CCS(=O)(=O)C2)n1-c1ccccc1)N(C)C (configuration not stated),7.9,10.1,.
